This is a sample that favours compounds with a hit; in the whole collection about 5.7% have one here.
rCAG binder: r(CAG) repeat RNA binding | hit rate 1.3% among 370,000 | TO-PRO-1 dye displacement fluorescence | inhibition, % at 3 µM;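 active means inhibition above the plate cutoff, the mean of all test compounds on that plate plus 3 SD, cut at about 35% in these data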;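 further: 0% = DMSO alone and 100% = 100 µM mitoxantrone as full dye displacement; higher means more dye released from RNA so lower well fluorescence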
MPTP inh: permeability transition pore inhibition; hit rate 1.4% among 360,000; isolated mouse mitochondria, Ca2+ swelling absorbance, 30 min; inhibition, % at 10 µM;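 active means inhibition of 50% or more, scaled per plate between neutral and stimulator controls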;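 further: 0% = DMSO wells given calcium and 100% = 1 mM EGTA wells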
GRIN3A LBD mod: NR3A (human) ligand-binding domain modulation; NR3A LBD differential scanning fluorimetry, Tm shift; 0% = protein alone, 100% = glycine-bound protein; Tm shift relative to glycine control, % at 25 µM; hit rate 2.5% among 340,000; AID 1259313;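 active means melting temperature shift of at least 10% of the positive control shift, at one fixed dose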
Myeloid diff MLP: myeloid differentiation induction. ER-HoxA9 myeloid progenitors, lysozyme-GFP differentiation, flow cytometry. calls only at 10 µM. hit rate 1% among 360,000. AID 624256;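 active means normalized GFP-positive differentiation at or above the plate's own cutoff, the solvent-only control mean plus 3 SD; inconclusive means no clear call, values can overlap the other calls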;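 further: cells exposed to compound for four days before flow analysis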
FAS TE block: FAS thioesterase (human) inhibition | P49327 | recombinant FAS-TE, OMFH fluorogenic substrate, fluorescence endpoint | inhibition, % at 15 µM | hit rate 0.67% among 360,000;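 active means compounds whose normalised, plate-corrected inhibition of enzyme fluorescence in the single-dose primary screen is 50% or more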;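 further: 0% = DMSO with enzyme and 100% = substrate without enzyme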
* hit, by the source's call.

Results for O=C(CCC1CCCCC1)NCCS(=O)(=O)N1CCN(c2ccc(F)cc2)CC1 ?
rCAG binder: -6; MPTP inh: 0; GRIN3A LBD mod: 14*; Myeloid diff MLP: inactive; FAS TE block: 0

Results for Nc1nc(O)c(Sc2ccccc2[N+](=O)[O-])c(=O)[nH]1 ?
rCAG binder: 0; MPTP inh: -2; GRIN3A LBD mod: 17*; Myeloid diff MLP: inactive; FAS TE block: -3

How did CN(CC1CCN(CCc2cccc(C(F)(F)F)c2)CC1)C(=O)c1ccc(F)cc1F do in these assays?
rCAG binder: -13; MPTP inh: 1; GRIN3A LBD mod: -1; Myeloid diff MLP: inactive; FAS TE block: -6

Results for CCN(CC)S(=O)(=O)c1ccc(OC)c(NC(=O)COc2ccc3c(C)cc(=O)oc3c2)c1 ?
rCAG binder: 11; MPTP inh: 3; GRIN3A LBD mod: 11*; Myeloid diff MLP: inactive; FAS TE block: -19

How did Nc1c(C(O)(C(F)(F)F)C(F)(F)F)cc(C(O)(C(F)(F)F)C(F)(F)F)c2ccccc12 do in these assays?
MPTP inh: 0; GRIN3A LBD mod: 8; Myeloid diff MLP: inactive; FAS TE block: 40

What do the screens show for `Clc1ccc(-c2cn3c(n2)-c2ccccc2C3)cc1Cl`?
rCAG binder: 9; MPTP inh: 2; GRIN3A LBD mod: 30*; Myeloid diff MLP: inactive; FAS TE block: 8

Results for Cc1sc2nc(C3CC3)nc(SCC(=O)N3c4ccccc4CC3C)c2c1C (stereo not given) ?
MPTP inh: 1; GRIN3A LBD mod: 2; Myeloid diff MLP: active; FAS TE block: 4

How did COc1ccc(-c2nn(-c3ccccc3)cc2/C=C/C(=O)N(C)CC(=O)Nc2cccc(F)c2)cc1OC do in these assays?
rCAG binder: 20; MPTP inh: -1; GRIN3A LBD mod: 11*; Myeloid diff MLP: inactive; FAS TE block: 35

How did COc1ccc(C(=O)NC(=S)Nc2ccc([N+](=O)[O-])cc2C)cc1OC do in these assays?
rCAG binder: 0; MPTP inh: 0; GRIN3A LBD mod: 28*; Myeloid diff MLP: inactive; FAS TE block: 13

What do the screens show for `COc1ccccc1NC(=O)CC(=O)c1cccc([N+](=O)[O-])c1`?
rCAG binder: 12; MPTP inh: 1; GRIN3A LBD mod: 6; Myeloid diff MLP: inactive; FAS TE block: 10

What do the screens show for `O=C(Nc1ccnn1C1CCN(Cc2cccc(OCCO)c2)CC1)C1CC1`?
rCAG binder: -4; MPTP inh: -1; GRIN3A LBD mod: -2; Myeloid diff MLP: inactive; FAS TE block: 0

How did Nc1ccc(-c2nc3ccc([N+](=O)[O-])cc3[nH]2)cc1 do in these assays?
rCAG binder: 7; MPTP inh: -10; GRIN3A LBD mod: 25*; Myeloid diff MLP: inactive; FAS TE block: 15

How did O=c1c2cc(Cl)ccc2[nH]c(=S)n1Cc1cccs1 do in these assays?
rCAG binder: 7; MPTP inh: 14; GRIN3A LBD mod: 19*; Myeloid diff MLP: inactive; FAS TE block: 4

Results for COC(=O)[C@]12C[C@H](CC(=O)N3CCCC3)C(=O)N(Cc3ccccc3)C1=C[C@H](C(C)C)O[C@@H]2C1CC1 ?
rCAG binder: -1

How did O=C(Cn1cc2c(n1)CCCC2)NC1CCCCCC1 do in these assays?
rCAG binder: -2; MPTP inh: -1; GRIN3A LBD mod: -1; Myeloid diff MLP: inactive; FAS TE block: 2

What do the screens show for `Cc1ccc([N+](=O)[O-])cc1N(CC(=O)NC1CCCC1)S(C)(=O)=O`?
rCAG binder: -1; MPTP inh: -1; GRIN3A LBD mod: -1; Myeloid diff MLP: inactive; FAS TE block: 0

How did CS(=O)(=O)N1CCC(C(=O)NCC2COc3ccccc3O2)CC1 (stereo not given) do in these assays?
rCAG binder: 1

How did Nc1nccnc1C(=O)OCC(=O)C12CC3CC(CC(C3)C1)C2 do in these assays?
rCAG binder: -1; MPTP inh: -2; GRIN3A LBD mod: 2; Myeloid diff MLP: inactive; FAS TE block: 2

How did COCCn1cnc2c(c1=O)c1nc3ccccc3nc1n2/N=C/c1ccc(OC)c(OC)c1 do in these assays?
rCAG binder: 2; MPTP inh: 1; GRIN3A LBD mod: 0; Myeloid diff MLP: inactive; FAS TE block: 0

How did COc1cccc(/C=C2\C(=O)C(=O)c3ccccc32)c1 do in these assays?
rCAG binder: 17; MPTP inh: -1; GRIN3A LBD mod: -10; Myeloid diff MLP: active; FAS TE block: 0

Results for CN1CCN(Cn2cc(/C=C/C(=O)c3ccccc3)c3ccccc32)CC1 ?
MPTP inh: 2; GRIN3A LBD mod: 26*; Myeloid diff MLP: inactive; FAS TE block: -5

Results for O=C(Nc1ccccc1C(=O)N/N=C/c1ccc(F)cc1)c1ccccc1Br ?
rCAG binder: 8; MPTP inh: -2; GRIN3A LBD mod: 1; Myeloid diff MLP: inactive; FAS TE block: 17
